Assay outcomes as filed in PubChem BioAssay.
These entries were drawn from the full list.
TNAP inh pNP – inhibitors of human tissue-nonspecific alkaline phosphatase. purified TNAP, pNPP hydrolysis, absorbance 405 nm. P05186. 21,000 tested, under 10 active. inhibition, % at 20 µM
Target sequence (P05186 whole entry, looked up): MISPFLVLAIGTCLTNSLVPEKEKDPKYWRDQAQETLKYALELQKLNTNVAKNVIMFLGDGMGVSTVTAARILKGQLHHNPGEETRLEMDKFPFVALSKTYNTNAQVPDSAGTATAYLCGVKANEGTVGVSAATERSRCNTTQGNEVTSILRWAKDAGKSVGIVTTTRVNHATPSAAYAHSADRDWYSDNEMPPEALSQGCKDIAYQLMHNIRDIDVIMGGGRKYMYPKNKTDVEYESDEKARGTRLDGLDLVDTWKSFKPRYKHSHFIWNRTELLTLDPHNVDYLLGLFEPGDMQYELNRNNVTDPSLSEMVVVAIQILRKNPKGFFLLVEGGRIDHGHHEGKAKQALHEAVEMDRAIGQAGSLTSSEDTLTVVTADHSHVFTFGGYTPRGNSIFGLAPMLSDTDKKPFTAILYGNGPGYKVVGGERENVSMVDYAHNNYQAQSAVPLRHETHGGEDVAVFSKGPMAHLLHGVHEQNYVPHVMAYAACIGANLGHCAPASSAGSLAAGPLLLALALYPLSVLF
TNAP Pi inh – inhibitors of human tissue-nonspecific alkaline phosphatase; P05186; purified TNAP, pNPP, malachite green phosphate absorbance; inhibition, % at 20 µM; 21,000 tested, under 10 active
Large screens that a line does not name were inactive.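 How the source made its calls: active means inhibition above 50% at the 20 µM single-dose screen; inactive means the rest.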

CCc1ccccc1NC(=O)CSc1nnc(-c2ccco2)n1N	none
COc1ccc[nH]c1=O	none
Cc1ccc(C)c(S(=O)(=O)N2CCN(CC(=O)NC(=O)NCc3ccccc3)CC2)c1	none
COC(=O)c1ccc(-c2nc(O)c3cnccn23)cc1	none
Cc1ccc(S(=O)(=O)Nn2c(C)ccc2C)cc1	none
CC(=O)c1cccc(-n2nnnc2SCC(=O)Nc2cccc(NC(=O)c3ccco3)c2)c1	none
CC(C)CC(C(=O)Nc1oc(-c2ccco2)c(-c2ccco2)c1C#N)N1C(=O)c2ccccc2C1=O (stereo not drawn)	none
CC(=O)c1ccc(NS(=O)(=O)c2cccc(C)c2)cc1	none
CCCn1c(C)nc2c(c1=O)c1nc3ccccc3nc1n2-c1ccc2c(c1)OCCO2	none
CN(C)c1ccc(-c2nn3c(C4CCCCC4)nnc3s2)cc1	none
CCCCOc1[nH]c2nc(-c3ccco3)n(Cc3ccco3)c(=N)c2c1C#N	none
CC12CCC(c3c(C(=O)Nc4nccs4)nn(-c4ccccc4)c31)C2(C)C (stereo not drawn)	none
COc1ccc2cc(CN(Cc3cccnc3)S(=O)(=O)c3ccccc3)c(=O)[nH]c2c1	none
COCCn1c(SCC(=O)c2ccc(Cl)cc2)nnc1C(C)C	none
CCS(=O)(=O)c1ccc(O)c(N2C(=O)C3C4C=CC(C4)C3C2=O)c1 (stereo not drawn)	none
Cc1cc(C(=O)NCc2ccccc2Br)no1	none
CC1(C(=O)N(CC(=O)NC2CCCC2)Cc2ccco2)CC(=O)N=C2C=CC=CN21 (stereo not drawn)	none
O=C(NC1CCCCC1)C1CCN(c2cnccn2)CC1	none
COc1ccc(C(=S)N2CCCC2)cc1C	none
CCOC(=O)CSc1nc(N)c(C(=O)Nc2ccc(N(C)C)cc2)s1	none
COCCCn1c(C2CCCCC2)nc2oc3cc(OC)ccc3c(=O)c2c1=O	none
NC(Cc1ccc(Oc2ccc(O)cc2)cc1)C(=O)O (stereo not drawn)	none
CC1(C)Oc2ccc(C(=O)NC3CCCC3)cc2N(CC(=O)NC2CCCCC2)C1=O	none
CC(C)Oc1ccc(C2/C(=C(/O)c3ccc(F)cc3)C(=O)C(=O)N2CCCN(C)C)cc1 (stereo not drawn)	none
Cc1cc(NC(=O)CCC(=O)N(c2ccccc2)C2(C(=O)NC3CCCCC3)CCCC2)no1	none
CCCCc1cc2c(c(NC(=O)CC)n1)c(=O)oc1ccccc12	none
CC(C)(C)NC(=O)c1ccc2c(c1)N(CC(=O)N1CCN(c3ccc(F)cc3)CC1)C(=O)C(C)(C)O2	none
CCCC(c1nnnn1C1CCCC1)N1CCN(c2ccccc2F)CC1 (stereo not drawn)	none
Cc1ccc2cc(CN(CC3CCCO3)S(=O)(=O)c3cccc4nsnc34)c(=O)[nH]c2c1 (stereo not drawn)	none
CNC(=O)C1CC(=O)N(c2ccc(C)cc2)C1 (stereo not drawn)	none
O=C(CSc1nnc(CNc2ccc(Cl)cc2)o1)Nc1nc2c(s1)CCCC2	none
COc1ccc(OC)c(C(=O)C2COC(=O)C2)c1 (stereo not drawn)	none
CCOC(=O)c1sc(N(Cc2ccccc2)C(=O)CSc2nnc(C3CC3)n2N)nc1C	none
CCCc1nnc(NC(=O)C2CCCO2)s1 (stereo not drawn)	none
CCOC(=O)c1cnc(SC2CCc3ccccc3C2=O)nc1N (stereo not drawn)	none
CC1(C)CC(=O)C2=C(C1)Oc1nc3ccccc3cc1C2C(C#N)C#N (stereo not drawn)	none
CCOC(=O)Cc1c(C)nc2c(-c3cccc(Br)c3)c[nH]n2c1=O	none
C=CCn1c(SCC(=O)Nc2ccc3c(c2)OCO3)nnc1-c1ccccc1O	none
Cc1ccc(C(C)C)c(OCCNc2nc3c(c(=O)n(C)c(=O)n3C)n2C)c1	none
C=CCOn1c(=O)c(=O)n(OCc2ccccc2)c2ccccc21	none
CN1C(=O)Cc2cc(S(=O)(=O)N3CCOCC3)ccc21	none
Cc1cc(C(=O)NCCCn2ccnc2)sc1-c1ccccc1	none
O=c1[nH]c(CN2CCCCC2)nc2c1C1(CCCC1)Cc1ccccc1-2	none
CCOC(=O)c1cc2c(=O)n3cccc(C)c3nc2n(Cc2cccnc2)c1=N	none
CCOC(=O)COn1c(=O)c(=O)n(O)c2ccccc21	none
CC(=O)/C=C(\C)NCCNc1c(F)c(F)c(CO)c(F)c1F	none
COCCNC(=O)C(c1ccc(C)o1)N(C(=O)c1snc(C(N)=O)c1N)c1cc(C)cc(C)c1 (stereo not drawn)	none
COC(=O)c1ccccc1NC(=O)CSc1nnc(CNS(=O)(=O)c2ccc(C)cc2)n1C	none
COC(=O)C1=C(N)Oc2cc(C)n(CCN3CCOCC3)c(=O)c2C1c1cccnc1 (stereo not drawn)	none
Cc1ccc2c(c1)[nH]c1c(N3CCN(Cc4ccc5c(c4)OCO5)CC3)ncnc12	none
Cc1cc2nc(NC3=NCN(Cc4cccnc4)CN3)nc(C)c2cc1C	none
CCc1nc(N)c(C#N)c(-c2ccccc2OC)c1C	none
Cc1ccc(Nc2nc(N)nc(CN3CCN(C(=O)c4ccco4)CC3)n2)cc1Cl	none
CCOc1ccc(Br)cc1S(=O)(=O)Nc1ccccc1N1CCOCC1	none
CCCc1ccc(OCc2ccc(C(=O)N3CCN(c4ccccn4)CC3)o2)c(OC)c1	none
O=c1c(C(c2nnnn2C2CCCCC2)N2CCCCC2)coc2ccc(Cl)cc12 (stereo not drawn)	none
O=C(N1CCN(c2ccccn2)CC1)N1c2ccccc2Sc2ccccc21	none
CCn1c(COc2ccc3c(c2)CCCC3)nnc1SCC(=O)Nc1nccs1	none
CCOC(=O)c1ccc(NC(=O)NC2CC3CCC(C2)N3Cc2nnnn2C(C)(C)C)cc1 (stereo not drawn)	none
COCCN1C(=O)C(=O)/C(=C(/O)c2ccc(OCC(C)C)cc2)C1c1cccnc1 (stereo not drawn)	none
CC1S/C(=C(\C#N)C(=O)NCc2ccco2)N(c2ccc(F)cc2)C1=O (stereo not drawn)	none
CCOC(=O)c1cc2occc2n1CC(=O)N1CCCc2ccccc21	none
COC(=O)c1cc(NC(=O)Cn2c(=O)cnc3ccccc32)cc(C(=O)OC)c1	none
Cc1cccc(-n2c(CCCN3C(=O)c4ccccc4C3=O)nc3ccccc3c2=O)n1	none
